PubChem BioAssay (NCATS)
Inconclusive results are not listed. Activity calls are given as the source filed them. Unless noted, calls come from the whole dose curve; as a rule, active = well fitted inhibition curve with a large enough effect; inconclusive = small, poorly fitted or top-dose-only effect; inactive = flat fitted curve, though single readings scatter.

Assays:
[1] = qHTS drug screen for cell cycle checkpoint inhibitors in PARPi-resistant BRCA-mutant ovarian cancer cell lines. (AID 1963452; calls by dose curve); settings: PEO1/OlaR viability, CellTiter-Glo luminescence, 96 h, stronger effect = lower value
Outline: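 PEO1, PEO4 and PEO1/OlaR ovarian cancer cells, 600 per well, exposed 96 h at 37C to a dilution series. Viability read by CellTiter-Glo luminescence, normalized to DMSO and empty wells; activity summarized as Z-AUC.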

[2] = qHTS profiling for inhibitors of Plasmodium falciparum proliferation (AID 504749); note: potency is the fitted concentration of half-maximal effect;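 for activity, negative = inhibition: 0% = DMSO vehicle and full inhibition = artemisinin control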; for all read-outs here: nearly all actives have a fitted effect of over 60% in size; settings: P. falciparum in erythrocytes, SYBR Green DNA, 72 h; for activity, negative = inhibition: at 28.7 µM (top of the series)
Outline: (§1)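 In a 72 h erythrocytic culture (37 C, humidified, 5% CO2) at 2.5% hematocrit and 0.3% starting parasitemia, compounds were tested; SYBR Green I in detergent lysis buffer stained parasite DNA overnight.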

7G8 = experiment: as above; settings: P. falciparum in erythrocytes, SYBR Green DNA, 72 h; series mostly up to 28.7 µM
Outline: as §1

ATS95 = experiment: as above; settings: P. falciparum in erythrocytes, SYBR Green DNA, 72 h; series mostly up to 28.7 µM
Outline: as §1

CP192 = experiment: as above; settings: P. falciparum in erythrocytes, SYBR Green DNA, 72 h; series mostly up to 28.7 µM
Outline: as §1

[3] = qHTS for identification of novel therapeutic agents for treatment of microphthalmiaassociated transcription factor (MiT) renal cell carcinoma (RCC) (AID 1963991); settings: CellTiter-Glo, 48 h, stronger effect = lower value
Outline: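 Three TFE3-fusion RCC lines (UOK109, UOK124, UOK145), 500 cells/well in complete medium, were treated with MIPE 4.0 compounds for 48 hours at 37 C. Viability was by CellTiter-Glo luminescence, normalized to DMSO (100%) and empty wells (0%); curves fitted over 11 concentrations.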

3D7 = experiment: qHTS profiling for inhibitors of Plasmodium falciparum proliferation (AID 504749); note: nearly all actives have a fitted effect of over 60% in size; note: potency is the fitted concentration of half-maximal effect;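 for activity, negative = inhibition: 0% = DMSO vehicle and full inhibition = artemisinin control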; settings: P. falciparum in erythrocytes, SYBR Green DNA, 72 h; series mostly up to 28.7 µM
Outline: as §1

C2A = experiment: as above; settings: P. falciparum in erythrocytes, SYBR Green DNA, 72 h; series mostly up to 28.7 µM
Outline: as §1

CP185 = experiment: as above; settings: P. falciparum in erythrocytes, SYBR Green DNA, 72 h; series mostly up to 28.7 µM
Outline: as §1

CP201 = experiment: as above; settings: P. falciparum in erythrocytes, SYBR Green DNA, 72 h; series mostly up to 28.7 µM
Outline: as §1

CP211 = experiment: as above; settings: P. falciparum in erythrocytes, SYBR Green DNA, 72 h; series mostly up to 28.7 µM
Outline: as §1

AA1029 = experiment: as above; settings: P. falciparum in erythrocytes, SYBR Green DNA, 72 h; series mostly up to 28.7 µM
Outline: as §1

AS120 = experiment: as above; settings: P. falciparum in erythrocytes, SYBR Green DNA, 72 h; series mostly up to 28.7 µM
Outline: as §1

ATS189 = experiment: as above; settings: P. falciparum in erythrocytes, SYBR Green DNA, 72 h; series mostly up to 28.7 µM
Outline: as §1

CP191 = experiment: as above; settings: P. falciparum in erythrocytes, SYBR Green DNA, 72 h; series mostly up to 28.7 µM
Outline: as §1

CP194 = experiment: as above; settings: P. falciparum in erythrocytes, SYBR Green DNA, 72 h; series mostly up to 28.7 µM
Outline: as §1

[4] = measured here: PEO1 parental Z-AUC

CN1CCC(=C2c3ccccc3CC(=O)c3sccc32)CC1
inactive: Z-AUC [1] 1.25 | Potency (CP192)
1.46: Z-AUC [1, 4]
active: Potency ([2]; parasite line A) 5.01 µM | Potency (7G8) 11.2 µM | Potency (ATS95) 11.2 µM
0.927: Z-AUC ([1]; measured here: PEO4 Z-AUC)

CC1(C)O[C@H]2CC(=O)OC[C@]23[C@H]2CC[C@@]4(C)[C@H](c5ccoc5)OC(=O)[C@H]5O[C@]54[C@]2(C)C(=O)C[C@@H]13
1.11: z-score ([3]; TFE3-RCC viability, measured here: UOK145 Z-AUC)
0.649: z-score ([3]; TFE3-RCC viability, measured here: UOK124 Z-AUC)
0.617: z-score ([3]; TFE3-RCC UOK109 viability, measured here: UOK109 Z-AUC)

CN(C)CCCN1c2ccccc2CCc2ccc(Cl)cc21
active: Potency (7G8) 5.01 µM
inactive: Z-AUC [1] -0.0245 | activity, negative = inhibition ([2]; parasite line A) -15.4% | activity, negative = inhibition ([2]; parasite line B) -29.1% | Potency (3D7) | Potency (C2A) | Potency (CP185) | Potency (CP201) | Potency (CP211)
-0.498: Z-AUC [1, 4]
-0.622: Z-AUC ([1]; measured here: PEO4 Z-AUC)

NC12CC3CC(CC(C3)C1)C2
inactive: Z-AUC [1] 0.0042 | activity, negative = inhibition ([2]; parasite line A) 8.47% | activity, negative = inhibition ([2]; parasite line B) 14.2% | Potency (3D7) | Potency (AA1029) | Potency (AS120) | Potency (ATS189) | Potency (ATS95) | Potency (C2A) | Potency (CP185) | Potency (CP191) | Potency (CP192) | Potency (CP194) | Potency (CP201) | Potency (CP211)
0.0418: Z-AUC [1, 4]
0.463: Z-AUC ([1]; measured here: PEO4 Z-AUC)

CN1CCN2c3ccccc3Cc3ccccc3C2C1 (stereo not drawn)
inactive: activity, negative = inhibition ([2]; parasite line A) 6.93% | activity, negative = inhibition ([2]; parasite line B) 3.33% | Potency (3D7) | Potency (7G8) | Potency (AA1029) | Potency (AS120) | Potency (ATS189) | Potency (ATS95) | Potency (C2A) | Potency (CP185) | Potency (CP191) | Potency (CP192) | Potency (CP194) | Potency (CP201) | Potency (CP211)
